Experimental data: PubChem BioAssay (NCI)
Compounds without any hit were thinned out: in the full panel of roughly 83,000, 20% have a hit.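 Step 1: grow cells in 96-well plates. Step 2: add test compound at a single concentration. Step 3: incubate 48 h. Step 4: record percent growth.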 Values without a mark were called inactive. Active and inactive are the calls of the source.

Each compound was assayed on SR leukemia (assay: NCI-60 one-dose screen, 48 h (100 = growth as untreated, 0 = no growth, -100 = all killed)). Conditions: 10 µM unless noted.
Procedure: Growth inhibition of the SR human tumor cell line is measured as a screen for anti-cancer activity. Cells are grown in 96 well plates and exposed to the test compound for 48 hours. Compounds are tested at a single concentration, which is 10^-5 M for most compounds. The reported endpoint is percent growth (GI% or GIPRCNT), where numbers from 0 - 100% represent growth inhibition, and numbers from -100% - 0 represent cell death. For example, a value of 40 represents 60% growth inhibition. A value of 0 means no net growth occurred over the course of the experiment. A value of -40 indicates 40% of cells at the beginning of the experiment died by the end of the experiment. A value of -100 means all cells are dead at the end of the experiment.
NCI-60 Human Tumor Cell Lines Screen was performed using the standard one-dose NCI protocol, which is described in more detail at https://dtp.cancer.gov/discovery_development/nci-60/default.htm.
Compounds with GIPRCNT values below 10 were considered active. Activity score was based on GIPRCNT using the following formula: […]
Score is 0 for GIPRCNT values of 100 or above, 50 for GIPRCNT values of 0, and 100 for GIPRCNT values of -100.

Structure (SMILES) | growth
NC(N)=N/N=C/c1ccccc1 | 96%
COc1c(B(O)O)cccc1-c1nc2ccc3[nH]ncc3c2c2c1CCCC2 | 13.9%
Brc1cccc(-n2ncc3c(Nc4ccc(-c5nnc(-c6ccccc6)o5)cc4)ncnc32)c1 | 119%
CCc1ccc(Nc2ncnc3c2cnn3-c2cccc(Br)c2)cc1 | 108%
CCCC(CCC)NCC(O)c1cc(-c2ccc(C(F)(F)F)cc2)nc(C(F)(F)F)c1 (stereo not given) | -61.4% (active)
Cc1ccc(CSCc2ccc(C(=O)NC3CC3)o2)cc1 | 18.2%
O=C1OC(c2ccc(-c3ccccc3)cc2)=C/C1=C/c1c(Cl)cccc1Cl | 69.6%
O=C(OCc1ccc2c(Cl)cc(Cl)c(O)c2n1)c1cc2ccccc2[nH]1 | 0.939% (active)
CC1(C)CC[C@]2(C(=O)N3CCNCC3)CC[C@]3(C)C(=CC[C@@H]4[C@@]5(C)CCC(=O)C(C)(C)[C@@H]5CC[C@]43C)[C@@H]2C1 | 109%
Nc1nc2ccc([C@@H]3Nc4ccc5[nH]ncc5c4[C@H]4[C@H]5CCC(C5)[C@H]43)cc2s1 | 51.1%
Cc1ccc(NC(=O)c2[nH]c(SCCN(C)C)nc2-c2ccc(F)cc2)cc1Nc1ccc2ncn(C)c(=O)c2c1 | -24.9% (active)
CN1CCN(Cc2ccc(NC(=O)c3cncc(C#Cc4cnc5cccnn45)c3)cc2C(F)(F)F)CC1 | 5.44% (active)
O=C(c1ccc(C(F)(F)F)c(Cl)c1)N(Cc1ccc(Cl)cc1)c1ccc(-c2cc(C(F)(F)F)[nH]n2)c(O)c1 | 20%
N#CC1=C(N)Oc2nc[nH]c(=O)c2C1c1cccs1 (stereo not given) | 92%
O=[N+]([O-])c1cccc([I+]c2ccccc2)c1 | 16.6%
COc1cc(C2Nc3ccccc3S2)cc(CN2CCOCC2)c1O (stereo not given) | 49%
COc1cc2nccc(Oc3ccc(NC(=O)C4(C(=O)Nc5c(F)cc(F)cc5F)CC4)cc3)c2cc1Oc1ccc(N)cn1 | 58.5%
COc1ccc(-c2nc(-c3ccccc3OCc3ccccc3OC)nc(C)c2C(C)=O)cc1 | 78.8%
CC(=O)c1nn(-c2ccccc2)/c(=N\N=C\c2coc3ccc(F)cc3c2=O)s1 | 96.2%
COc1ccc(/C=C2\CCCC3=C2N=C2SC(C)=NN2C3c2ccc(OC)c(OC)c2)cc1OC (stereo not given) | 14.3%

Structure (SMILES) | growth
Oc1c(-c2cc(C(F)(F)F)[nH]n2)cc(Cl)c(OCc2ccc(Cl)cc2)c1-c1ccc(Cl)c(C(F)(F)F)c1 | 15.2%
c1ccc(C(Nc2ccccn2)(c2ccccc2)c2ccccc2)cc1 | 97%
NC(=S)N/N=C(/c1cccs1)C1CC1 | 120%
CC(C)COC(=O)NC(C)(C)C | 91.5%
Cc1ccc(N2C3c4ccccc4N(S(=O)(=O)c4ccc(C)cc4)C2c2ccccc2N3S(=O)(=O)c2ccc(C)cc2)cc1 | 96%
CCC(=O)NC(O)C(Cl)(Cl)C(C)Cl (stereo not given) | 105%
O=c1[nH]c2cc(Cl)c(Cl)cc2o1 | 126%
COc1ccc2c(c1)CCCC21C(=O)Nc2ccccc21 (stereo not given) | 80.5%
O=C(C=P(c1ccccc1)(c1ccccc1)c1ccccc1)CCl | 3.51% (active)
CC(=O)c1cc(C(=O)c2ccc3c(c2)Sc2ccccc2N3)c2c(C)cccn12 | 12.8%
O=C(O)c1cn(-c2ccccc2)nc1-c1ccc(O)cc1 | 93.3%
N#Cc1nc(-c2ccc(Cl)cc2)cc(-c2ccc(Nc3nc(N4CCCCC4)nc(N4CCCCC4)n3)cc2)c1N | 105%
CCN(CC)Cc1cc(Nc2ccnc3cc(Cl)ccc23)cc(-c2ccc(Cl)cc2)c1O | -22.7% (active)
Oc1ccc(-c2cnc(-c3ccccc3)[nH]2)c(O)c1 | 40.2%
Cn1c(=O)c2[nH]c(Cc3ccc4c(c3)OCO4)nc2n(C)c1=O | 120%
C/C(=N\NC(=S)N1CCCCC1)c1ccccn1 | -7.37% (active)
Cc1cc(C#Cc2ccccc2)ccc1-n1c(/C=C/c2ccc(F)cc2)nc2ccccc2c1=O | 64.8%
CC1CCN(Cc2ccc(NC(=O)c3cc4ccc5cccnc5c4[nH]3)cc2)CC1 | 2.01% (active)
N[C@@H](CO)C(=O)O | 103%
CCOP(=O)(O)OP(=O)(O)OCC | 91.2%
